Screening results deposited in PubChem by National Center for Advancing Translational Sciences (NCATS).
Hits are enriched below; roughly 1.1% of the tested compounds scored in any of these assays.
Six1-Eya2 blk = qHTS Assay for Inhibitors of the Six1/Eya2 Interaction; Homeobox protein SIX1 (Homo sapiens) + Protein phosphatase EYA2 (Homo sapiens), …; AlphaScreen GST-Six1/His-Eya2 binding, biochemical; stronger effect = lower value; activity change, % (test concentration not listed); 0.56% of 360,000 active; further: on the % scale 0 is the no-effect control and ±100 the full control effect
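Six1/Eya2 binding was read as AlphaScreen signal after compounds were pinned into GST-Six1 plus His-tagged Eya2 (5X stock 250/500 nM) in pH 8.0 Tris/NaCl/TCEP buffer, beads added, then incubated 1 h, 37 C, dark.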
CtBP-E1A blk = qHTS Assay for Inhibitors of the CtBP/E1A Interaction; CtBP / adenovirus E1A interaction (AlphaScreen); AlphaScreen GST-E1A/His-CtBP binding, 1536-well; stronger effect = lower value; activity change, % (test concentration not listed); 0.49% of 340,000 active; further: on the % scale 0 is the no-effect control and ±100 the full control effect
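Steps: dispense buffer (Tris pH 8.0, NaCl 300 mM, TCEP 1 mM, BSA, Tween 20); add 5X protein mix (GST-E1A, His-CtBP, 125 nM each); pin 23 nL compound; 2 h at 37 °C, dark; add 5X beads (50 ug/mL); 1 h; read.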
MBNL1 CUG block = qHTS Assay for Inhibitors of MBNL1-poly(CUG) RNA binding; Potency, µM (highest dose often 57.5 µM), inactives show at the top dose activity change, negative = inhibition, hits mostly inhibitors; TR-FRET MBNL1-His/biotin-(CUG)12 binding, 665/545 ratio; Muscleblind-like protein 1 (Homo sapiens), Q9NR56; 0.036% of 280,000 active; active means well fitted inhibition curve with a large enough effect in the signal ratio, with a control signal flat, not every such curve was filed as active; inconclusive means small, poorly fitted or top-dose-only effect, or effect the other way, or a change in a side signal; inactive means no such curve, though single readings can be large or run the other way; the % refers to the signal ratio; further: potency means the concentration at half of the fitted maximal effect; on the % scale 0 is the no-effect control and ±100 the full control effect
Target sequence (Q9NR56 whole entry, looked up): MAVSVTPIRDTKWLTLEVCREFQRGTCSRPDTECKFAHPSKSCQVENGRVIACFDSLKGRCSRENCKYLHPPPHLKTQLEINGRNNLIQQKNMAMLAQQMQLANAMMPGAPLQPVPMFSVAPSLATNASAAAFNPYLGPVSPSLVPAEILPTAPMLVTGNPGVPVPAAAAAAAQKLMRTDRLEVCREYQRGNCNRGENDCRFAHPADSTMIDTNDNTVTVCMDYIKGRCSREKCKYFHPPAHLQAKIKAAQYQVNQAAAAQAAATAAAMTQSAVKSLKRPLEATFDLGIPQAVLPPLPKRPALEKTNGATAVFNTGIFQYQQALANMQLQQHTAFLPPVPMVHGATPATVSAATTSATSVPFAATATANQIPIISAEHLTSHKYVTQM
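His-tagged MBNL1 binding to biotinylated (CUG)12 RNA was measured by TR-FRET using terbium anti-His antibody (0.055 ng/ul final) and streptavidin-XL665 (5 nM final). Compounds were titrated 92 nM to 58 uM; 60 min at room temperature.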
Mito fusion act = qHTS Assay for Small Molecule Inhibitors of Mitochondrial Division or Activators of Mitochondrial Fusion. AID 485298, 2010. S. cerevisiae fusion-defective mutant growth rescue, CellTiterGlo 48 h. 0.23% of 320,000 active. Potency, µM (top dose mostly 46.1 µM), inactives show top-dose growth rescue (activation), most hits filed as activators; active means well fitted activation curve with a large enough effect; inconclusive means small, poorly fitted or top-dose-only effect; inactive means no such curve, though single readings can be large or run the other way; further: potency means the concentration at half of the fitted maximal effect; % of control where 0% means no effect; nearly all actives have a fitted effect of over 45% in size
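Luminescent cell viability in 1536-well qHTS format served as the measure of rescued growth in ts fusion-mutant S. cerevisiae cultured on non-fermentable YPEG for 48 hours at 37C.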
uPA surface inh = qHTS for Inhibitors of Cell Surface uPA Generation | cell surface uPA generation assay, qHTS | Potency, µM (series often up to 38.3 µM), without a hit: top-dose activity change, negative = inhibition, actives largely listed as inhibitors | 0.31% of 330,000 active | AID 540303, 2011; active means well fitted inhibition curve with a large enough effect; inconclusive means small, poorly fitted or top-dose-only effect; inactive means no such curve, though single readings can be large or run the other way; tested in mouse RAW 264.7 cells; further: potency means the concentration at half of the fitted maximal effect; on the % scale 0 is the no-effect control and ±100 the full control effect; nearly all actives have a fitted effect of over 55% in size
* marks the source's active call; other numbers are inactive results; u = inconclusive; x = no result given; ! = a repeat was not active. Unless noted, no stated cut-off is given here; in the data, active means activity change below about -65%; inconclusive means mostly about -30% to -63%; inactive means weaker than that.

SMILES	Six1-Eya2 blk	CtBP-E1A blk	MBNL1 CUG block	Mito fusion act	uPA surface inh
O=C(CCCCCN1CCN(c2ccccc2-c2ccccc2)CC1)NC1CCCc2ccccc21 (stereo not given)	x	x	x	-51%	x
CCC/C=C/c1ccc(CN2C(C(C)C)C(=O)N(Cc3cn(CCC4OCCO4)nn3)CCS2(=O)=O)cc1 (stereo not given)	-10	u	x	x	x
Cc1cc(C)c2cc3c(N)c(C(=O)Nc4c(C)[nH]c(=O)[nH]c4=O)sc3nc2c1	-71*	-14	u	8%	1%
O=C1C(=Cc2cn(-c3ccccc3)nc2-c2ccc(OCc3ccccc3F)cc2)SC(=S)N1CCS(=O)(=O)O	-70*	-15	x	x	x
CCn1cc(CN2CCC(C(=O)Nc3cccc(-c4cccc(F)c4)c3)CC2)cn1	0	-5	-8%	-3%	-5%
COc1cccc(C2CC(=O)Nc3cc4c(cc32)CCC4)c1 (stereo not given)	-7	x	-6%	u	11µM*
Cc1onc(-c2ccccc2)c1C(=O)NC(=S)NNC(=O)c1ccccc1O	-85*	7	-14%	1%	-1%
COC(=O)N/N=C\c1c(C)[nH]n(-c2ccccc2)c1=O	6	-2	6%	-3%	0%
Cc1[nH]c2c(C)cccc2c1CCNC(=O)c1ccc2c(c1[N+](=O)[O-])C(=O)c1ccccc1C2=O	-65*	-92*	u	-5%	-9%
COc1ccc(C(C)=O)cc1CSc1nnc(Nc2ccc(C)cc2C)s1	-3	-1	8%	16µM*	-1%
C/C(=N\Nc1nc2ccccc2s1)c1ccc(Br)s1	-19	-7	-2%	-27%	-11%
c1ccc(-c2n[nH]c(-c3ccccn3)n2)nc1	-92*	-95*	-1%	-6%	-1%
CCCCn1nnnc1C1(C)CCC(=O)N1CCc1ccc(OC)c(OC)c1 (stereo not given)	1	7	x	x	x
COc1ccc2[nH]c3c(N4CCN(Cc5ccc6c(c5)OCO6)CC4)ncnc3c2c1	-65*	u	-16%	9%	-12%
COc1ccccc1/C=N/NC(=O)CNC(=O)c1ccccc1	1	-7	-5%	1%	4%
CCCS(=O)(=O)NC(=O)C1(C)CCCN(C(=O)c2cccc(C)c2C)C1 (stereo not given)	2	2	x	x	x
CC(=O)c1cccc(-c2ccnc3c2CC(C(=O)NCc2cccs2)O3)c1 (stereo not given)	-4	-3	x	x	x
Cc1cccc(C)c1NC(=O)C1(C)CN(S(C)(=O)=O)CC(=O)N1CCCN1CCOCC1 (stereo not given)	9	-6	x	x	x
CC(=O)Nc1cccc(C(=O)/C=C/c2ccc(Br)cc2)c1	5	-15	x	14µM*	-7%
COCc1cc(C)nc2c1C(=O)NC(c1ccc(C)cc1)N2Cc1ccccc1 (stereo not given)	x	x	x	7%	x
N#CC1=C(N)n2c(s/c(=C\c3ccco3)c2=O)=C(C#N)C1c1ccco1 (stereo not given)	-71*	u	22%	1%	-2%
Oc1ccc(-c2cn3ccccc3n2)cc1	5	x	x	3%	4µM*
O=C(Nc1cccc(S(=O)(=O)N2CCOCC2)c1)[C@@H]1CCCN1S(=O)(=O)c1ccc(Cl)cc1	u	-65*	-22%	0%	2%
O=C(CSc1ccc2nnc(-c3cccnc3)n2n1)Nc1ccc(F)cc1F	u	-69*	-11%	3%	0%
O=c1[nH]c2ccccc2nc1-c1ccccc1	21	-4	u	0%	-4%
SMILES	Six1-Eya2 blk	CtBP-E1A blk	MBNL1 CUG block	Mito fusion act	uPA surface inh
Cc1cc(C)c(C(O)c2ncc(-c3cccc(F)c3)[nH]2)c(C)c1 (stereo not given)	-12	-5	x	x	x
COc1ccccc1NC(=O)CCn1cnc2ccccc2c1=O	x	x	x	3%	x
CC(C)(C)C(C(=O)NCc1ccccc1)N1CCN(CCN2CCOCC2)CC1 (stereo not given)	10	0	x	x	x
O=C(CSc1ccc2nnc(-c3cccnc3)n2n1)Nc1cccc(F)c1	-26	u	2%	-4%	-19%
Cc1nnsc1C(=O)N/N=C/c1ccccc1	7	-2	-16%	2%	-1%
COC(=O)c1sc(N)nc1CCNC(=O)OC(C)(C)C	10	13	x	x	x
Cc1ccc(/C=N/NC(=O)CNC(=O)c2cccs2)cc1	1	2	12%	1%	1%
COc1cc(-c2noc(C)c2-c2ccc3[nH]ccc3c2)cc(OC)c1OC	6	x	7%	6%	0.56µM*
COc1ccc(N2C(=O)c3ccccc3NC(=O)C2C(=O)NCCc2ccccc2F)cc1 (stereo not given)	-4	-8	x	x	x
COc1ccc(C(CCNCc2ccc(N(C)C)cc2)C(C)C)cc1 (stereo not given)	-67*	x	-15%	-6%	u
CN(C)c1ccc2cc(S(=O)(=O)O)cc(O)c2c1	-73*	u	x	x	-2%
COc1cc(C(=O)Nc2nc(-c3cccs3)cs2)cc(OC)c1OC	-2	7	16%	14µM*	7%
CN(C)c1ccc(CNc2ncc(Br)cc2Br)cc1	-66*	u	4%	-1%	8%
Clc1ccc(NN(Cc2ccncc2)c2ccc(Cl)cc2)cc1	-11	2	x	x	x
COc1cccc(/C=N/NC(=O)C(C)n2nc(C)c([N+](=O)[O-])c2C)c1O (stereo not given)	-89*	-66*	x	-5%	-5%
COc1ccc(C(O)c2nc(-c3cccc4cccnc34)cs2)cc1 (stereo not given)	-4	7	x	x	x
Cc1noc(NS(=O)(=O)c2ccc(N/C=C\C(=O)c3ccc4c(c3)OCO4)cc2)c1C	-68*	-75*	u	3%	-10%
COc1cc(/C=N/N2C(=O)CSC2=S)cc(Br)c1O	u	0	u	-3%	0%
Cc1cc(C)n(-c2ccc(C(=O)Nc3ccc(C)c(S(=O)(=O)N4CCOCC4)c3)cc2)n1	-73*	-76*	10%	13%	4%
Cc1ccccc1C(=O)Nc1cccc(NC(=O)c2ccccc2[N+](=O)[O-])c1	-12	x	u	0%	4.5µM*
COc1ccc(C2CC(c3cccs3)=NN2c2ccc(C=O)cc2)cc1 (stereo not given)	130	1	32%	22µM*	-1%
Cc1nnc2sc(SCc3ccc(Cl)cc3)nn2c1=O	7	-4	0%	-15%	-3%
C/C(=N\NC(=O)c1c[nH]c2ccccc12)c1ccccn1	-93*	-93*	3%	8%	-11%
Fc1cccc(CNc2ncnc3ccc(-c4ccoc4)cc23)c1	x	x	x	4%	x
Cc1onc(-c2ccccc2)c1C(=O)NC(=S)NNC(=O)c1ccc(O)cc1O	-93*	-14	-6%	20%	u
COc1ccc(C(=O)NCc2cc(C)nc3ccccc23)cc1	5	1	2%	-10%	7.1µM*
